In the library only some 14% were active in any assay of this set; here they are far more common.
HCV inhibitor = inhibitors of hepatitis C virus infection; hit rate 3.4% among 340,000; AID 651820; Potency, µM (series often up to 41.8 µM), without a hit: top-dose activity change, negative = inhibition, usual class: inhibitors; Huh7.5.1 HCVcc-Cre infection, luciferase reporter, 44 h; note: potency is the fitted concentration of half-maximal effect
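Reporter virus HCVcc-Cre (~0.5 moi) infects cells exposed to compound; seeding density 1,000 cells/well with 4 h settling beforehand. Luminescence, 15 sec read, taken 44 h post-infection following a 15 min RT substrate incubation.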
LASV entry inh = Lassa virus entry inhibition | Lassa virus pseudotype entry inhibition, cell reporter | Potency, µM (highest dose often 37.9 µM), for the others: at the top dose activity change, negative = inhibition, usual class: inhibitors | hit rate 1.2% among 300,000; calls by dose curve; tested in HEK293 cells; note: potency is the fitted concentration of half-maximal effect; nearly all actives have a fitted effect of over 50% in size
Pf growth 48h = P. falciparum growth inhibition at 48 hours (one generation); AID 504832; hit rate 5.9% among 310,000; Potency, µM (doses to about 28.7 µM), for the others: at the highest dose activity change, negative = inhibition, usual class: inhibitors; P. falciparum luciferase growth in erythrocytes, 48 h; note: potency is the fitted concentration of half-maximal effect
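Parasite viability was followed by luminescence of a genomically integrated firefly luciferase. Cultures held 0.1% parasitemia at 2% hematocrit (final), incubated under 5% CO2 at 37 C.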
MARV entry inh = blocks Marburg virus binding to or entry into cells; Marburg virus pseudotyped entry inhibition, cell reporter; Potency, µM (highest dose often 37.8 µM), for inactives: at the highest dose activity change, negative = inhibition, hits mostly inhibitors; hit rate 1.8% among 300,000; AID 540276; calls by dose curve; tested in HEK293 cells; note: potency is the fitted concentration of half-maximal effect
Pf growth 96h = inhibits malaria parasite growth, 96 h. P. falciparum luciferase reporter growth, 96 h. hit rate 6.9% among 320,000. Potency, µM (doses to about 28.7 µM), without a hit: top-dose activity change, negative = inhibition, most hits filed as inhibitors; note: potency is the fitted concentration of half-maximal effect
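P. falciparum expressing integrated firefly luciferase grown in erythrocytes (2% hematocrit, 0.05% parasitemia final) with compounds for 96 hours at 37 C, 5% CO2. Growth inhibition read as loss of luminescence after adding luciferase detection reagent.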
HCMV antiviral = blocks human cytomegalovirus replication; HFF cells, HCMV-luciferase reporter, 72 h; stronger effect = lower value; activity change, negative = inhibition, % at 57.5 µM; hit rate 4.5% among 410,000; in the data active = activity change below about -60%; inconclusive = no clear call, values can overlap the other calls; inactive = above about -39%
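Two-dose cell screen: HFF monolayers treated with compounds and infected with luciferase-expressing HCMV at 1 PFU/cell, 72 h at 37C, then lysed for luciferase measurement.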
* marks the source's active call; other numbers are inactive results; ? = inconclusive; nt = no result shown; ! = a repeat was not active; [ ] = another dose, or the depositor's remark. Unless noted, calls come from the whole dose curve; as a rule, active = well fitted inhibition curve with a large enough effect; inconclusive = small, poorly fitted or top-dose-only effect, or another doubt; inactive = no such curve, though single readings can be large or run the other way. % is set by controls: 0 for no effect and ±100 for the full control effect.

SMILES	HCV inhibitor	LASV entry inh	Pf growth 48h	MARV entry inh	Pf growth 96h	HCMV antiviral
Cc1ccc2[nH]c3c(c2c1)CCCC3NC(=O)CCl (centres undefined)	?	8.9µM*	2.3µM*	5.6µM*	13µM*	nt
COc1ccc(-c2noc(CC(=O)N(C)c3cc(Cl)c(OC)cc3OC)n2)cc1	nt	-2%[46.1 µM]	nt	nt	nt	-9
CC(C)(C)S(=O)(=O)N1C[C@H]2CC(=O)C(CCO)=C2[C@@H]1CCO	nt	nt	nt	nt	nt	15
O=C(Nc1ccc(F)cc1)Nc1nnc(Cc2ccccc2F)s1	-29%	?	?	-16%	10µM*	-24
COc1cccc2sc(N3CCN(C(=O)CS(=O)(=O)c4ccc(Cl)cc4)CC3)nc12	nt	?	nt	nt	nt	-35
CCOC(=O)CC(=O)CSc1nc2ccccc2c(=O)n1CCc1ccccc1	nt	-18%[46.1 µM]	nt	nt	nt	99
O=C(NNc1nc(Nc2ccccc2)nc(N2CCOCC2)n1)Nc1ccc(Cl)cc1	-21%	?	10µM*	?	178%	28
COc1cc2cc(CN(CCc3ccccc3C)C(=S)NCCCN3CCOCC3)c(=O)[nH]c2cc1OC	?	nt	7.4µM*	nt	322%	-64*
O=C(c1cc(F)ccc1F)C1CCCN(Cc2ccc3nonc3c2)C1 (centres undefined)	?	-19%	2%	?	16%	?
COc1cc(OC)cc(C(=O)N[C@H](C(=O)NC23CC4CC(CC(C4)C2)C3)C(C)C)c1	2%	-11%	10µM*	-26%	nt	3
Cn1c(C(=O)NCC2CCCO2)cc2c(=O)[nH]c3ccccc3c21 (centres undefined)	5%	-3%	4%	16%	?	4
C#C[C@]1(O)CC[C@H]2[C@@H]3CCC4=CC(=O)CC[C@]4(C)[C@H]3CC[C@@]21C	5%[8.37 µM]	2%	-6%	-1%	?	68
Cc1nc2ccccc2n1CC(O)COc1ccc(Br)cc1 (centres undefined)	?	nt	?	?	23%	-80*
CCOC(=O)c1c(S(=O)(=O)NCC2CCN(Cc3cccc(F)c3)CC2)c(C)n(C)c1C	-2%	nt	5%	nt	-29%	18
CCSc1nnc(NC(=O)C(C)Sc2nc3ccccc3[nH]2)s1 (centres undefined)	12%	29%	4%	14%	23%	-103*
Cc1ccc(/C=C2\CCOC2=O)cc1	-6%	10%	?	20%[46.1 µM]	11%	9
O=C(COc1ccc(S(=O)(=O)N2CCCCC2)cc1)NC1CCCCC1	-17%	-26%	8.3µM*	-9%	?	-12
COc1ccc(OCC(=O)OCc2cc(=O)n3nc(-c4cccs4)sc3n2)cc1	nt	7%[46.1 µM]	nt	nt	nt	21
OC[C@@H]1CN(Cc2ccc(-c3ccccc3)cc2)C[C@H](n2cnc3c(NC4CCC4)ncnc32)O1	nt	nt	nt	nt	nt	-88*
O=C(Nc1ccncc1)Nc1cccc(Cl)c1	-10%	nt	1.5µM*	nt	-2%	14
CC(C)[C@H](NC(=O)N1c2ccccc2NC(=O)[C@@H]1C(C)C)C(=O)N1CCC(C(=O)O)CC1	32µM*	nt	14%	nt	-1%	40
COc1ccc(N(C(=O)c2cccc(OC)c2OC)C2C=CS(=O)(=O)C2)cc1 (centres undefined)	21%	3%	35%	1%	2.3µM*	82
CCOC(=O)c1cnc2ccc(C)cc2c1NCCO	-4%	10%	13µM*	-13%	?	31
O=C(O)CCCCCN1C(=O)CSC1=S	10%	?	2%	?	?	-81*
CC1CCN(c2ccccc2NC(=O)c2ccc(C#N)cc2F)CC1	10µM*	28%[46.1 µM]	?	-1%[46.1 µM]	19%	-27
SMILES	HCV inhibitor	LASV entry inh	Pf growth 48h	MARV entry inh	Pf growth 96h	HCMV antiviral
Cc1cc(C)cc(NC(=O)CSc2nnc(-c3cc4occc4n3C)n2-c2ccccc2C)c1	nt	-9%[46.1 µM]	nt	nt	nt	11
Cc1ccc(CSc2nc3c(c(=O)[nH]c(=O)n3C)n2CCC(C)C)cc1	?	nt	nt	nt	2.9µM*	-1
Cc1cccc(NC(=O)CCn2cnnn2)c1C	nt	11%[46.1 µM]	nt	6%[46.1 µM]	nt	32
O=C(/C=C/c1ccc(F)cc1)c1ccccc1Br	?	?	0%	-28%	?	-82*
C/C(=N\NC(=O)CCCNc1ccccc1)c1ccncc1	15%	?	-2%	1%[46.1 µM]	?	-27
Cc1cc(NC(=O)CCCn2nc(C)c([N+](=O)[O-])c2C)no1	0%	-4%[46.1 µM]	5%	2%[46.1 µM]	1.5µM*	-16
CCC(CO)Oc1cc(NC(=O)Cc2ccccc2)c2ncn(C(C)C)c2c1 (centres undefined)	?	nt	nt	nt	nt	-16
Cc1ccc(C#N)c(SCc2ccccc2[N+](=O)[O-])n1	-13%	-3%	-13%	1%	9%	?
Cc1[nH]c2ccccc2c1/C=N/NC(=O)c1cc(-c2ccncc2)nc2ccccc12	10µM*	nt	?	nt	6.6µM*	8
Cc1nc(C(F)(F)F)ccc1C(=O)N1CCC(C)(C(=O)NS(=O)(=O)C2CC2)C1 (centres undefined)	nt	nt	nt	nt	nt	-9
CCOC(=O)C1CCCN(C(=O)c2cc(Cl)ccc2NC(=O)C2=C(C)OCCS2)C1 (centres undefined)	7%	nt	13µM*	nt	1%	-9
CCCCCCCCCCCCCC[N+](C)(C)Cc1ccccc1	nt	nt	1.7µM*	nt	2.7µM*	nt
CN(Cc1ccccc1)C(NC(=O)c1ccccc1)C(Cl)(Cl)Cl (centres undefined)	?	21µM*	-6%	-28%	?	-30
CS(=O)(=O)c1ccc(C(=O)N2CCN(Cc3ccccc3)CC2)cc1	3%	-9%	-11%	20%[46.1 µM]	-2%	?
CCOc1ccc(CN2C(=O)c3ccccc3Sc3ccc(C(=O)N4CCN(C)CC4)cc32)cc1	nt	1%[46.1 µM]	nt	0%[46.1 µM]	nt	14
FC(F)(F)c1cccc(NC(=S)NCc2ccccc2)c1	-11%	?	?	0%	3.3µM*	-73*
O=C(OCc1ccc(Br)cc1)c1cc([N+](=O)[O-])ccc1N1CCOCC1	nt	nt	nt	nt	nt	-30
Cc1cc(OCC(=O)OCC(=O)NC2CCS(=O)(=O)C2)ccc1Cl (centres undefined)	nt	nt	nt	nt	nt	-14
O=C(CN1C(=O)C2CCCCC2C1=O)Nc1cccc(C(F)(F)F)c1 (centres undefined)	4%	17%	nt	10%	nt	-7
